The whole screen tested about 310,000 compounds, of which about 14,000 (4.5%) showed an effect of 50% or more. The effect is printed as a negative number. This excerpt belongs to a sample that is enriched for strong results.
molecular target: human ether-à-go-go-related gene (hERG) potassium channel (human, UniProt Q12809); test: primary screen, population patch clamp on CHO cells stably expressing hERG; higher = less effect of the substance
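Also: peak tail current of the secondary pulse compared with the same well before compound.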

human ether-à-go-go-related gene (hERG) potassium channel, sequence (Q12809 whole entry, looked up): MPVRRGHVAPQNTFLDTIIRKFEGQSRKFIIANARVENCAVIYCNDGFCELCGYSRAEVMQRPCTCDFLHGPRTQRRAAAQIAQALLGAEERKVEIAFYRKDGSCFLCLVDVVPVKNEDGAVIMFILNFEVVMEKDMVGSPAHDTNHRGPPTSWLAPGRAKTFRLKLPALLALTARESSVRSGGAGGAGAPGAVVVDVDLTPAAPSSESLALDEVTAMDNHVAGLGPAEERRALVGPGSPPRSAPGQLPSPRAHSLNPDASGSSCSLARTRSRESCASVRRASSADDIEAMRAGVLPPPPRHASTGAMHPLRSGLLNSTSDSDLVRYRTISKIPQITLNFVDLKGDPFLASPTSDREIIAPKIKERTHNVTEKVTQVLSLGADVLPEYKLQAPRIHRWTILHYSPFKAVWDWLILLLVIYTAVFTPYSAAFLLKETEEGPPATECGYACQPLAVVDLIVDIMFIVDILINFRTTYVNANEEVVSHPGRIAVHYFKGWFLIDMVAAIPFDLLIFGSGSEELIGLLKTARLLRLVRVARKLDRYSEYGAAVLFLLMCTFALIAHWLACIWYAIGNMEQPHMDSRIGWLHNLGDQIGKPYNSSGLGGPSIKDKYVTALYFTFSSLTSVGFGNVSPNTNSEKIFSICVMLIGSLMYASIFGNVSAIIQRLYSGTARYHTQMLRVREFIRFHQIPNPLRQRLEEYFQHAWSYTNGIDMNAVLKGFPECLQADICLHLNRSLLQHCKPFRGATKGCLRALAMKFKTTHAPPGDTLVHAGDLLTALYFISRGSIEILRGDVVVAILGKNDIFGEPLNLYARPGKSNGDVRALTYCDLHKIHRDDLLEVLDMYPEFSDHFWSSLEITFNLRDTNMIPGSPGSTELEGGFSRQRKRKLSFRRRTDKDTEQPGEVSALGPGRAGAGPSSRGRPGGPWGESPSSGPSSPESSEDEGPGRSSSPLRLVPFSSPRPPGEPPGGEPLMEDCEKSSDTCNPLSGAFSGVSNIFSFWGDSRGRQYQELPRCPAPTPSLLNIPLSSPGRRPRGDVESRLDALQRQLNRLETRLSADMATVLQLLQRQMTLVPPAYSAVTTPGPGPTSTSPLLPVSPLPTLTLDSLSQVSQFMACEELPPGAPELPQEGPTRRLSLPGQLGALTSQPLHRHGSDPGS

SMILES	hERG current change (%, negative = inhibition) at 10uM [%]
CCOn1c(=O)c(-c2ccccc2)[n+]([O-])c2ccccc21	1.67
Cc1nc(/N=C(\N)NC(=O)NC2CCCCC2)nc2ccccc12	-21
CCOC(=O)C1CCN(S(=O)(=O)c2ccc3[nH]c(=O)ccc3c2)CC1	-45.3
O=C(NCCc1csc(-c2cccnc2)n1)c1cccs1	-5.91
C=CCNC(=O)C1CCN(c2ccc(S(=O)(=O)N3CCOCC3)cc2[N+](=O)[O-])CC1	-24
O=C(C1CCCN(S(=O)(=O)c2ccccc2)C1)N1CCN(c2ccccc2)CC1 (stereo not drawn)	-54.8
Cc1ccc(/C=C(\NC(=O)c2ccccc2)C(=O)OCc2ccccc2)cc1	10.3
Nc1c2c(nc3cccc(Cl)c13)N(c1ccccc1)CC2	31.7
COc1ccc(Nc2nccc(OC)c2C#N)cc1	-38.8
O=C(CSc1ccc(-c2ccco2)nn1)Nc1ccccc1F	-43.4
Cc1cccc(NC(=O)c2cc3c(s2)-c2c(C)cccc2OC3)n1	29.2
CN1CCN(S(=O)(=O)c2ccc(N(C)Cc3ccc(C(F)(F)F)cc3)c([N+](=O)[O-])c2)CC1	-5.45
COc1ccc(C2CC(c3ccc(F)cc3)Nc3nc(N)nn32)cc1 (stereo not drawn)	-27
Cc1cccc(NC(=O)N2C3CCCC2CC(NC(=O)C(C)(C)C)C3)c1 (stereo not drawn)	1.47
CC(OC(=O)CCc1nc2ccccc2c(=O)[nH]1)C(=O)c1ccc(C(C)(C)C)cc1 (stereo not drawn)	-12.3
Cn1c(SCC(=O)N2CCOCC2)nnc1-c1ccc2ncccc2c1	15.4
Cc1ccc(C(=O)c2c3ccccc3[n+]([O-])n2CCC(N)=O)cc1	-5.98
CCN(CC)S(=O)(=O)c1cccc(-c2nnc(SCC(N)=O)n2N)c1	-28.9
COc1ccccc1C(=O)N/C(=C\c1ccc(Br)cc1)C(=O)NCC(=O)O	1.78
Cc1ccc(C)c2[nH]c(=O)c(C(c3nnnn3Cc3ccccc3)N3CCc4ccccc4C3)cc12 (stereo not drawn)	-9.12
O=C(COc1ccc(-c2ccccc2)cc1)NNC(=O)Nc1ccccc1	-2.73
CCOc1ccc(S(=O)(=O)N2CCN(Cc3ccccc3)CC2)cc1	1.61
CCn1c(-c2ccc(N(C)C)cc2)nc2ccccc21	-50.3
O=C(c1cc(N2C(=O)C3C4CCC(C4)C3C2=O)ccc1Cl)N1CCCCCC1 (stereo not drawn)	3.82
CC1CCCC(C)N1CCCNC(=O)c1ccc2nc(N3CCCCC3)sc2c1 (stereo not drawn)	-38
OCC1(Cc2ccccc2)CCN(Cc2cc3ccccc3o2)CC1	-51.7
COc1ccc(/C=C/C(=O)OCC(=O)Nc2cc(C(N)=O)cc(C(N)=O)c2)cc1	18.2

SMILES	hERG current change (%, negative = inhibition) at 10uM [%]
O=S(=O)(c1cccc(-c2nnc(SCc3ccc(Cl)cc3)o2)c1)N1CCCCC1	10.7
O=C(NCCCc1ccncc1)C1CCC(=O)N(Cc2cccc(F)c2)C1 (stereo not drawn)	-14.5
COc1ccc(CNC(=O)Cc2cccs2)cc1	15
Cl.c1ccc(Nc2c3c(nc4ccccc24)CCC3)cc1	-76.2
O=C1CCCC(=O)N1c1ccc(O)cc1	2.73
CC(C)CCN1CCN(Cc2cccc3cccnc23)CC1CCO (stereo not drawn)	-26.2
C/C(CC(=O)NCc1ccco1)=N\NC(=O)COc1ccc(Cl)cc1Cl	-65.6
CCCNS(=O)(=O)c1ccc(OCC(=O)N2CCN(Cc3ccc4c(c3)OCO4)CC2)c(C)c1	-61.6
O=C(O)CCn1c(=S)oc2ccccc21	-0.618
COc1cc(CN2CCN(Cc3ccc4cc(F)ccc4n3)CC2CCO)cc(OC)c1 (stereo not drawn)	-64.4
CSCC[C@H](NC(=O)[C@@H]1CSC2c3ccccc3C(=O)N21)C(=O)N1CCC[C@H]1CO (stereo partly drawn)	1.52
Cc1cc(OC(=O)c2cccc(Cl)c2)c([N+](=O)[O-])c(=O)[nH]1	19.9
O=C(CSc1nc(=O)n(CCCN2CCOCC2)c2c1CCCC2)Nc1ccc(F)cc1F	-22.6
COC(=O)c1c(NC(=O)c2cccnc2Cl)sc(C(=O)N(C)C)c1C	-6.44
CCc1cccc2c(C(=O)CSc3nncn3C)c[nH]c12	7.69
C=CCn1cccc(C(=O)Nc2ccc(F)cc2)c1=O	-24.8
CCCN1CCC(=O)N([C@H](COc2ccccc2)c2ccccc2)CC1	-78.2
CC(=O)c1ccc(N2C(=NC(=O)C3CCCO3)SC3CS(=O)(=O)CC32)cc1 (stereo not drawn)	-39.7
Cc1nonc1OCCNCCNc1ccccc1[N+](=O)[O-]	-23.4
CCOC(=O)c1c(C)n(C)c2c(C)cc(O)c(OC(=O)CC)c12	7.65
O=C(CN(Cc1ccccc1F)C(=O)c1ccco1)NCc1ccc(F)cc1	-50.7
CCn1c(NCc2ccc(N(C)C)cc2)nc2ccccc21	-41.2
CCOc1cccc(N2C(=O)CC(N(CCc3ccc(OC)c(OC)c3)C(=O)CC)C2=O)c1 (stereo not drawn)	24.9
O=C(COc1ccc(/C=N/NC(=O)c2ccccc2O)cc1)Nc1ccc([N+](=O)[O-])cc1	13.7
COc1cc(/C=N/NC(=O)CNC(=O)c2ccc3c(c2)OCCO3)ccc1O	1.98
CN(C)c1ccc(C2CC(=O)NC3=C2C(=O)CC(C)(C)C3)cc1 (stereo not drawn)	1.9
O=C(COC(=O)c1ccc(S(=O)(=O)N2CCOCC2)cc1)NCc1cccs1	2.5
